Data as given in PubChem BioAssay (NCI).
This is part of a sample that, as a whole, favours compounds with a hit. Of some 79,000 tested, about 15% had one in any assay. Calls of active or inactive are those of the source. Cut-off read from the data, not from the text of the source: active = growth inhibition above about 70%; inactive = the rest.

Experiments:
[1] = NCI Yeast Anticancer Drug Screen. Data for the rad52 strain (AID 147);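 note: 0% = growth of vehicle-treated control cultures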; settings: S. cerevisiae rad52 mutant growth inhibition, active compounds read high
Summary of the method: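 DNA repair-defective yeast; compound exposure; growth scored against vehicle controls.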

[2] = NCI Yeast Anticancer Drug Screen. Data for the wt1 strain (AID 149);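 note: 0% = growth of vehicle-treated wt1 cultures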; settings: S. cerevisiae wt1 strain (SPY 50644) growth inhibition, active compounds read high
Summary of the method: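 wt1 yeast, compound-treated; % growth inhibition vs vehicle control.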

[3] = NCI Yeast Anticancer Drug Screen. Data for the rad50EPP+ strain (AID 151);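 note: 0% = growth of vehicle-treated control cultures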; settings: S. cerevisiae rad50 mutant strain, active compounds read high
Summary of the method: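 rad50EPP+ yeast treated with test compounds. Readout: growth vs vehicle control.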

[4] = NCI Yeast Anticancer Drug Screen. Data for the mgt1 strain (AID 153); settings: S. cerevisiae mgt1 mutant growth inhibition, active compounds read high
Summary of the method: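 Growth inhibition relative to vehicle controls was scored for the mgt1 yeast strain after compound exposure.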

[5] = NCI Yeast Anticancer Drug Screen. Data for the rad50 strain (AID 155);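 note: 0% = growth of vehicle-only cultures of the same strain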; settings: S. cerevisiae rad50 strain growth inhibition, active compounds read high
Summary of the method: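 Genetically altered yeast (DNA repair pathway); compound treatment; growth inhibition vs vehicle ctrl.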

[6] = NCI Yeast Anticancer Drug Screen. Data for the mec2-1 strain (AID 157); settings: S. cerevisiae mec2-1 strain, active compounds read high
Summary of the method: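 Growth inhibition is read against vehicle-treated controls after compound exposure of the mec2-1 yeast strain, which is defective in DNA damage repair or cell cycle control.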

[7] = NCI Yeast Anticancer Drug Screen. Data for the rad14 strain (AID 159);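 note: 0% = growth of vehicle-treated control cultures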; settings: S. cerevisiae rad14 strain growth inhibition, active compounds read high
Summary of the method: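 Test compounds were applied to a repair-deficient yeast strain. Its growth was then compared with that of cultures given vehicle alone, and inhibition was expressed relative to those controls.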

[8] = NCI Yeast Anticancer Drug Screen. Data for the CLN2oe strain (AID 163);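 note: 0% = growth of vehicle-only control cultures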; settings: S. cerevisiae CLN2oe strain, active compounds read high
Summary of the method: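 Compound-treated yeast; growth vs vehicle ctrl = % inhibition. Genetically altered strain (cell-cycle control).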

[9] = NCI Yeast Anticancer Drug Screen. Data for the cln2 rad14 strain (AID 165);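 note: 0% = growth equal to vehicle treated cultures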; settings: S. cerevisiae cln2 rad14 strain, active compounds read high
Summary of the method: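 Growth inhibition, relative to vehicle-treated controls, is the read-out. The test organism is a yeast strain with defined genetic alterations, cln2 rad14.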

[10] = NCI Yeast Anticancer Drug Screen. Data for the bub3 strain (AID 167); settings: S. cerevisiae bub3 mutant strain, active compounds read high
Summary of the method: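 Yeast carrying a defined mutation is treated with each compound, and growth is compared with that of vehicle-exposed cells to give inhibition.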

[11] = NCI Yeast Anticancer Drug Screen. Data for the wt2 strain (AID 169);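 note: 0% = growth of vehicle-treated yeast cultures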; settings: S. cerevisiae wt2 strain growth inhibition, active compounds read high
Summary of the method: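 Compound exposure of yeast; growth compared with vehicle controls; inhibition reported.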

[12] = NCI Yeast Anticancer Drug Screen. Data for the mlh1 strain (AID 171);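 note: 0% = growth of vehicle-treated control cultures of the same strain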; settings: S. cerevisiae mlh1 strain growth inhibition, active compounds read high
Summary of the method: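 Compounds are applied to a genetically altered yeast strain, and its growth is compared with that of vehicle-treated cultures to give percent inhibition.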

[13] = NCI Yeast Anticancer Drug Screen. Data for the sgs1 strain (AID 173);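 note: 0% = growth of vehicle-only control cultures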; settings: S. cerevisiae sgs1 mutant, active compounds read high
Summary of the method: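 Compounds applied to genetically altered yeast; growth compared with vehicle-treated cultures to give % inhibition.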

[14] = NCI Yeast Anticancer Drug Screen. Data for the mlh1 rad18 strain (AID 175); settings: S. cerevisiae mlh1 rad18 strain growth inhibition, active compounds read high
Summary of the method: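 Cells of a genetically altered yeast strain, deficient in DNA damage repair, were treated with compound. Their growth was then compared with that of vehicle-treated cultures to give inhibition.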

[15] = NCI Yeast Anticancer Drug Screen. Data for the rad18 strain (AID 177); settings: S. cerevisiae rad18 mutant growth inhibition, active compounds read high
Summary of the method: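 Compounds are applied to a repair-deficient yeast strain, and growth is compared with that of vehicle-treated cultures to give percent inhibition.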

[16] = NCI Yeast Anticancer Drug Screen. Data for the sgs1 mgt1 strain (AID 161);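 note: 0% = growth of cultures given vehicle only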; settings: S. cerevisiae sgs1 mgt1 strain, active compounds read high
Summary of the method: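 Compounds are added to genetically altered yeast, and growth is compared with cultures given vehicle alone to give percent inhibition.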

[17] = at 5.0 µM (retest, dose inferred, filed as 0.5)
[18] = at 50.0 µM (retest, dose inferred, filed as 5.0)

Measured: growth inhibition

O=C(/C=C\c1cccc(C(F)(F)F)c1)c1ccccc1
inactive: [1]; at 1.2 µM -3% | [1]; at 3.7 µM -2% | [1]; at 11.0 µM -1% | [1]; at 33.0 µM -3% | [1]; at 100.0 µM -3% | [2]; at 1.2 µM -1% | [2]; at 3.7 µM 2% | [2]; at 11.0 µM -1% | [2]; at 33.0 µM -3% | [2]; at 100.0 µM -5% | [3]; at 1.2 µM 1% | [3]; at 3.7 µM 0% | [3]; at 11.0 µM 3% | [3]; at 33.0 µM 4% | [3]; at 100.0 µM 9% | [4]; at 1.2 µM -3% | [4]; at 3.7 µM -1% | [4]; at 11.0 µM -3% | [4]; at 33.0 µM -2% | [4]; at 100.0 µM -4% | [5]; at 1.2 µM -3% | [5]; at 3.7 µM -3% | [5]; [17] -5% | [5]; at 11.0 µM -1% | [5]; at 33.0 µM -4% | [5]; [18] 40% | [5]; at 50.0 µM 20.3% | [5]; at 100.0 µM -1% | [6]; at 1.2 µM -4% | [6]; at 3.7 µM 0% | [6]; [17] -19% | [6]; at 11.0 µM 0% | [6]; at 33.0 µM 1% | [6]; [18] 3% | [6]; at 50.0 µM 20.1% | [6]; at 100.0 µM -5% | [7]; at 1.2 µM -2% | [7]; at 3.7 µM 1% | [7]; at 11.0 µM 2% | [7]; at 33.0 µM -2% | [7]; at 100.0 µM -3% | [8]; at 1.2 µM -2% | [8]; at 3.7 µM -11% | [8]; at 11.0 µM -5% | [8]; at 33.0 µM -5% | [8]; at 100.0 µM -10% | [9]; [17] 8% | [9]; [18] 10% | [9]; at 50.0 µM 1.55% | [10]; at 1.2 µM -2% | [10]; at 3.7 µM -6% | [10]; [17] 11% | [10]; at 11.0 µM -2% | [10]; at 33.0 µM -3% | [10]; [18] 49% | [10]; at 50.0 µM 26.1% | [10]; at 100.0 µM -9% | [11]; at 1.2 µM -2% | [11]; at 3.7 µM 0% | [11]; at 11.0 µM -2% | [11]; at 33.0 µM -2% | [11]; at 100.0 µM -4% | [12]; at 1.2 µM -2% | [12]; at 3.7 µM -2% | [12]; at 11.0 µM -2% | [12]; at 33.0 µM -3% | [12]; at 100.0 µM -1% | [13]; at 1.2 µM -2% | [13]; at 3.7 µM -3% | [13]; at 11.0 µM 1% | [13]; at 33.0 µM 0% | [13]; at 100.0 µM 3% | [14]; [17] 16% | [14]; at 50.0 µM 25.9% | [15]; at 1.2 µM 0% | [15]; at 3.7 µM 1% | [15]; at 11.0 µM 7% | [15]; at 33.0 µM 22% | [15]; at 100.0 µM 57%
active: [14]; [18] 78%

CN(C)N=Nc1ccccc1C(=O)NC#N
inactive: [1]; at 1.2 µM 8% | [1]; at 3.7 µM 0% | [2]; at 1.2 µM -8% | [2]; at 3.7 µM -2% | [3]; at 1.2 µM 7% | [3]; at 3.7 µM 0% | [3]; at 11.0 µM 13% | [4]; at 1.2 µM -1% | [4]; at 3.7 µM 20% | [5]; at 1.2 µM -5% | [5]; at 3.7 µM -14% | [5]; [17] 18% | [6]; at 1.2 µM -12% | [6]; at 3.7 µM 0% | [6]; [17] 8% | [7]; at 1.2 µM -17% | [7]; at 3.7 µM -14% | [16]; [17] 36% | [16]; [18] 53% | [9]; [17] 35% | [9]; [18] 67% | [10]; at 1.2 µM 13% | [10]; at 3.7 µM 10% | [10]; [17] 39% | [11]; at 1.2 µM -8% | [11]; at 3.7 µM -1% | [12]; at 1.2 µM 1% | [12]; at 3.7 µM 4% | [13]; at 1.2 µM -6% | [13]; at 3.7 µM -24% | [14]; [17] 5% | [15]; at 1.2 µM 12% | [15]; at 3.7 µM 5%
active: [1]; at 11.0 µM 83% | [1]; at 33.0 µM 98% | [1]; at 100.0 µM 98% | [2]; at 11.0 µM 97% | [2]; at 33.0 µM 98% | [2]; at 100.0 µM 99% | [3]; at 33.0 µM 98% | [3]; at 100.0 µM 98% | [4]; at 11.0 µM 98% | [4]; at 33.0 µM 99% | [4]; at 100.0 µM 98% | [5]; at 11.0 µM 97% | [5]; at 33.0 µM 98% | [5]; [18] 98% | [5]; at 50.0 µM 90% | [5]; at 100.0 µM 94% | [6]; at 11.0 µM 97% | [6]; at 33.0 µM 99% | [6]; [18] 99% | [6]; at 50.0 µM 91.5% | [6]; at 100.0 µM 95% | [7]; at 11.0 µM 75% | [7]; at 33.0 µM 98% | [7]; at 100.0 µM 96% | [16]; at 50.0 µM 91.5% | [9]; at 50.0 µM 89.8% | [10]; at 11.0 µM 98% | [10]; at 33.0 µM 99% | [10]; [18] 77% | [10]; at 50.0 µM 90.2% | [10]; at 100.0 µM 99% | [11]; at 11.0 µM 98% | [11]; at 33.0 µM 99% | [11]; at 100.0 µM 99% | [12]; at 11.0 µM 93% | [12]; at 33.0 µM 99% | [12]; at 100.0 µM 98% | [13]; at 11.0 µM 98% | [13]; at 33.0 µM 98% | [13]; at 100.0 µM 99% | [14]; [18] 98% | [14]; at 50.0 µM 89.4% | [15]; at 11.0 µM 97% | [15]; at 33.0 µM 99% | [15]; at 100.0 µM 95%

O=C1N=C2SC=C(NC(=S)Nc3ccccc3)N2NC12c1ccccc1-c1ccccc12
active: [1]; at 100.0 µM 73% | [2]; at 100.0 µM 78% | [4]; at 33.0 µM 77% | [4]; at 100.0 µM 88% | [5]; at 50.0 µM 78% | [5]; at 100.0 µM 76%
inactive: [1]; at 1.2 µM 11% | [1]; at 3.7 µM 12% | [1]; at 11.0 µM 19% | [1]; at 33.0 µM 46% | [2]; at 1.2 µM 3% | [2]; at 3.7 µM 3% | [2]; at 11.0 µM 7% | [2]; at 33.0 µM 38% | [3]; at 1.2 µM 2% | [3]; at 3.7 µM 7% | [3]; at 11.0 µM 5% | [3]; at 33.0 µM 11% | [3]; at 100.0 µM 16% | [4]; at 1.2 µM 6% | [4]; at 3.7 µM 6% | [4]; at 11.0 µM 30% | [5]; at 1.2 µM 6% | [5]; at 3.7 µM 0% | [5]; [17] 1% | [5]; at 11.0 µM 4% | [5]; at 33.0 µM 49% | [5]; [18] 48% | [6]; at 1.2 µM 15% | [6]; at 3.7 µM 13%
